In this experiment the target is AMP-activated protein kinase, AMPK (Homo sapiens) (UniProt P54646+O43741+P54619+Q9UGJ0+Q9Y478+Q13131+Q9UGI9). Briefly: AMP-dependent Kinase enzyme assay. An in vitro enzyme assay that detects ADP turnover that is directly proportional to AMPK activity. This uses naive AMPK that is activated during the assay with MK-8722. The settings on record: 30 µM. Type of experiment: functional. Further details: scale not given: direction of the effect not stated beside the values.
Turning to `CCOc1cc(NC(=O)N2CCC3(CCOCC3)C2)ccc1C`, the Percent Effect is -0.853%.

For the compound `CN(Cc1ccc([S+](C)[O-])cc1)c1cncc(Br)c1` (stereo not given), the Percent Effect was 13.9%.

Consider `COc1ccc(CC(C)Nc2cccc(SC)c2)cc1` (stereo not given), for which the Percent Effect is -5.64%.

With `CC(C)c1nccc(CN(C)Cc2cccc(-n3cccn3)c2)n1`, the Percent Effect is -3.37%.

On to `CC(C)c1ccccc1OCCNC(=O)N1CCC(CC(N)=O)CC1`, for which the Percent Effect is -3.47%.

As for `Cc1cnccc1CNCc1ccc(OC23CCCN(CC2)C3)cc1` (stereo not given), the Percent Effect is -10.2%.

Consider `N#Cc1cccc(N2CCC(CO)(CCc3ccccc3)CC2)n1`, for which the Percent Effect amounted to 3.06%.

In the case of `CCn1c(C2CCNCC2)nn(CCn2ccc(C)n2)c1=O`, the Percent Effect came out at 5.45%.

Turning to `COc1cccc(Cn2ncnc2CCC(C)N2CCN(C)CC2)c1` (stereo not given), the Percent Effect was -1.98%.

As to `Cc1nccn1[C@@H]1CC[C@@H](N(C)S(=O)(=O)c2ccccc2F)[C@H]1O`, the Percent Effect came to 5.86%.

On to `O=C(Nc1ccc(F)cc1F)NC1(CO)CCOCC1`, for which the Percent Effect turned out to be 4.61%.

With `COc1ccc(OCc2noc(CN(C)C3CCS(=O)(=O)C3)n2)cc1` (stereo not given), the Percent Effect was -2.23%.

Take `CC(C)(C)C(=O)NCCc1cc(N2CCOCC2)nc(NC2CC2)n1`: the Percent Effect worked out at 17.4%.

For `Cc1cc(NCCc2c(C)n[nH]c2C)nc(-c2cccnc2)n1`, the Percent Effect is -4.66%.

On to `Cc1cnc(C(=O)NCC2CCOc3ccccc3C2)cn1` (stereo not given), for which the Percent Effect is -2.4%.

As for `O=C(NCCn1ccnc1-c1cc2n(n1)CCNC2)c1ccc(F)cc1`, the Percent Effect turned out to be 1.27%.

In the case of `CN(Cc1csc(-c2cccs2)n1)Cc1ncccc1C(=O)O`, the Percent Effect was -1.78%.

Take `Cc1cnn(CCNCC(=O)N2CCN(c3ncccn3)CC2)c1`: the Percent Effect is -6.6%.

Turning to `Cc1c(NC(=O)NCCO)cccc1OC1CCCC1`, the Percent Effect was -2.68%.

For the compound `CC(=O)N1CCC(Cc2ccc(-c3ccnn3C)nc2)CC1`, the Percent Effect was -2.26%.

The values are drawn from ChEMBL document CHEMBL3988442, “University of Dundee, Small-Polar-MMV Screening Library” (2021).
